Data published in PubChem BioAssay AID488853 (National Center for Advancing Translational Sciences (NCATS), 2010).
The source made the active and inactive calls. The call rests on the fitted dose curve; in most records, active means well fitted curve in the direction sought with a large enough effect; inconclusive means small, poorly fitted or top-dose-only effect, or another doubt; inactive means no such curve, though single readings can be large or run the other way.

biological target: Lysosomal acid glucosylceramidase (Homo sapiens) (UniProt P04062); assay: qHTS Assay for Inhibitors and Activators of N370S glucocerebrosidase as a Potential Chaperone Treatment of Gaucher Disease: Activity in Non-Mutant Spleen Using Alternate Substrate Confirmation for Probe SAR; conditions: human spleen homogenate, resorufin-glucoside fluorescence, 40 min; series mostly up to 57.5 µM
Sequence (P04062 whole entry, looked up): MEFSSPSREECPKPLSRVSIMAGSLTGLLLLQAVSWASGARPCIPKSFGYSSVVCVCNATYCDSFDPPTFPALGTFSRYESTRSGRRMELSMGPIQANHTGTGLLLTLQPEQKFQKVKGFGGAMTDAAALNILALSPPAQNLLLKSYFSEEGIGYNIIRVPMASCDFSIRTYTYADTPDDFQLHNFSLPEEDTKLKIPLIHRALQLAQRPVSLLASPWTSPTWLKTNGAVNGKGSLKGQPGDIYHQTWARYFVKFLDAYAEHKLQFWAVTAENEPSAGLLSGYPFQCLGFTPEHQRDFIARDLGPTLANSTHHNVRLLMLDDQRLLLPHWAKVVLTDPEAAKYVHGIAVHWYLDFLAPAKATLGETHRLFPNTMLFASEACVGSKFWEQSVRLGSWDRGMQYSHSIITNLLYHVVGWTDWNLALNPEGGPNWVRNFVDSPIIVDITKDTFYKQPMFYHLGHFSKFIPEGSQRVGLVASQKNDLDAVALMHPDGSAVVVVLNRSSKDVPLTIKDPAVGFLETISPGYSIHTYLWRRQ
Source text: NIH Chemical Genomics Center [NCGC] NIH Molecular Libraries Probe Production Centers Network [MLPCN] MLPCN Grant: MH086442-01 Assay Submitter (PI): Wei Zheng Glucocerebrosidase (GC) catalyzes the hydrolysis of beta-glucocerebroside to glucose and ceramide in lysosomes. Mutations in the glucocerebrosidase gene result in Gaucher disease, an autosomal recessive lysosomal storage disorder. Many of the mutations encountered in patients with Gaucher disease are missense alterations that may cause misfolding, decreased stability and/or mistrafficking of this lysosomal protein. […] These inhibitors include iminosugar analogs and three non-iminosugar inhibitors identified from a previous HTS of 62,000 compounds with the wild type recombinant enzyme. However, the enhancement of enzyme activity by the chaperone action of an enzyme inhibitor must be balanced against the direct inhibition of the enzyme. An enzyme activator could also function as a chaperone by binding to the enzyme and helping to correct its misfolding and mistrafficking. While activators for GC have not yet been identified, they may have better therapeutic potential than inhibitors. Therefore the discovery and development of chemical activators may provide a new strategy for the chaperone therapy. We have optimized a new assay using N370S mutant GC derived from the spleen of a Gaucher patient. […] In addition, the MLPCN compound library has expanded, which increases the chance of finding new and better probes. This confirmation assay tests for compound activity in spleen homogenate containing wildtype enzyme using an alternate resorufin-based substrate.
NCGC Assay Protocol Summary: This is a fluorogenic enzyme assay with resorufin-beta-D-glucopyranoside as the substrate and wildtype glucocerebrosidase from human spleen homogenate as the enzyme preparation. Upon the hydrolysis of this fluorogenic substrate, the resulting product, […] which can be detected by a standard fluorescence plate reader. Data were normalized to the controls for basal activity (without enzyme) and 100% activity (with enzyme). The AC50 values were determined from concentration-response data modeled with the standard Hill equation. Assay buffer: 50 mM citric acid (titrated with potassium phosphate to pH 5.0), 100 mM potassium chloride, 10 mM sodium chloride, 1 mM magnesium chloride, 0.01% Tween-20. 1536-well assay protocol: (1) Add 2 ul/well of spleen homogenate (27 ug final) (2) Add 23 nL compounds in DMSO solution. The final titration was 0.5 nM to 58 uM. (3) Add 2 ul of substrate (1 mM final) (4) Incubate at 37C for 40 min. (5) Add 2 ul stop solution (1M NaOH and 1M Glycine mixture, pH 10) (6) Detect the assay plate in a ViewLux plate reader (PerkinElmer) with Ex=365 nm and Em=440nm. Keywords: Glucocerebrosidase, beta-glucosidase, Gaucher Disease, pharmacological chaperone, chaperone therapy, high throughput screening, glucocerebrosidase inhibitor, MLSMR, MLSCN, NIH Roadmap, qHTS and NCGC

outcome, inactive:
Cc1cc(C)n2ncc(C(=O)Nc3cccc(C#N)c3)c2n1, Cc1cc(C)n2ncc(C(=O)N3CCCC3)c2n1, Cc1cc(C)n2ncc(C(=O)NC3CCC(C(C)(C)C)CC3)c2n1 (configuration not stated), Cc1ccc(NC(=O)c2cnn3c(C)cc(C)nc23)c(C)c1, CC(=O)Nc1ccccc1NC(=O)c1cnn2c(C)cc(C)nc12, Cc1cc(C)n2ncc(C(=O)Nc3ccc(C)c(C)c3)c2n1, Cc1cc(C)n2ncc(C(=O)Nc3ccc4c(c3)CCC4)c2n1, Cc1cc(C)n2ncc(C(=O)NCC(C)C)c2n1, COc1ccc(NC(=O)c2cnn3c(C)cc(C)nc23)cc1F, Cc1cc(C)n2ncc(C(=O)Nc3ccccc3)c2n1, Cc1ccc(NC(=O)c2cnn3c(C)cc(C)nc23)cc1, Cc1cc(C)n2ncc(C(=O)Nc3ccncc3)c2n1, COc1ccc(NC(=O)c2cnn3c(C)cc(C)nc23)cc1Cl, Cc1cc(C)n2ncc(C(=O)Nc3ccc(C#N)cc3)c2n1, CCc1ccc(NC(=O)c2cnn3c(C)cc(C)nc23)cc1, O=C(Nc1cnn(Cc2ccc(F)cc2)c1)c1cnn2c(C(F)F)cc(-c3ccccc3)nc12, COc1ccc(NC(=O)c2cnn3c(C)cc(C)nc23)cc1OC, Cc1cc(C)n2ncc(C(=O)Nc3ccc(Br)cc3)c2n1, Cc1cc(C)n2ncc(C(=O)Nc3ccc4c(c3)OCCO4)c2n1, Cc1cc(C)n2ncc(C(=O)Nc3ccc(C(C)(C)C)cc3)c2n1, Cc1cc(C)n2ncc(C(=O)Nc3ccc(C(F)(F)F)cc3)c2n1, Cc1cc(C)n2ncc(C(=O)NC(C)C)c2n1, CC(=O)c1cccc(NC(=O)c2cnn3c(C)cc(C)nc23)c1, COc1ccc(NC(=O)c2cnn3c(C)cc(C)nc23)cc1, CC(=O)c1ccc(NC(=O)c2cnn3c(C)cc(C)nc23)cc1, Cc1cc(C)n2ncc(C(=O)NCc3ccco3)c2n1, Cc1cc(C)n2ncc(C(=O)Nc3cccc(C(F)(F)F)c3)c2n1, Cc1cc(C)n2ncc(C(=O)Nc3ccc4c(c3)OCO4)c2n1, Cc1cc(C)n2ncc(C(=O)NC3CCCCC3)c2n1, COc1cc(NC(=O)c2cnn3c(C)cc(C)nc23)cc(OC)c1OC, C#Cc1ccc(NC(=O)c2cnn3c(C)cc(C)nc23)cc1, CNC(=O)c1cnn2c(C)cc(C)nc12, Cc1cc(C)n2ncc(C(=O)Nc3ccc(S(C)(=O)=O)cc3)c2n1, CC(=O)Nc1ccc(NC(=O)c2cnn3c(C)cc(C)nc23)cc1, Cc1cccc(NC(=O)c2cnn3c(C)cc(C)nc23)c1, Cc1cc(C)n2ncc(C(=O)NCc3ccccc3)c2n1, Cc1cc(C)n2ncc(C(=O)Nc3ccccc3C)c2n1
